# Where “and” joins values, the source holds several entries; their conditions need not be identical. Identical values can stand only once. Results filed as inconclusive are left out. Some compounds were tested as several samples or in several runs, with calls that do not always agree. Calls of active or inactive are those of the source. The calls were made as follows, unless noted: active = hit-call score of the fitted dose curve at least 0.9, where 1 is the maximum; inconclusive = response in the unintended direction; inactive = score below 0.9.
# How the values were obtained:
# [1] = biological target: Estrogen receptor (Homo sapiens) (UniProt P03372); test: OT_ERa_GFPERaERE_0480: Odyssey Thera (OT) 8-hour HeLa Transcription Induction Assay for Estrogen Receptor (AID 2283381; active = hit-call score of the fitted dose curve at least 0.9, where 1 is the maximum; inactive = score below 0.9)
# Chain of Estrogen receptor (Homo sapiens) (P03372 whole entry, looked up): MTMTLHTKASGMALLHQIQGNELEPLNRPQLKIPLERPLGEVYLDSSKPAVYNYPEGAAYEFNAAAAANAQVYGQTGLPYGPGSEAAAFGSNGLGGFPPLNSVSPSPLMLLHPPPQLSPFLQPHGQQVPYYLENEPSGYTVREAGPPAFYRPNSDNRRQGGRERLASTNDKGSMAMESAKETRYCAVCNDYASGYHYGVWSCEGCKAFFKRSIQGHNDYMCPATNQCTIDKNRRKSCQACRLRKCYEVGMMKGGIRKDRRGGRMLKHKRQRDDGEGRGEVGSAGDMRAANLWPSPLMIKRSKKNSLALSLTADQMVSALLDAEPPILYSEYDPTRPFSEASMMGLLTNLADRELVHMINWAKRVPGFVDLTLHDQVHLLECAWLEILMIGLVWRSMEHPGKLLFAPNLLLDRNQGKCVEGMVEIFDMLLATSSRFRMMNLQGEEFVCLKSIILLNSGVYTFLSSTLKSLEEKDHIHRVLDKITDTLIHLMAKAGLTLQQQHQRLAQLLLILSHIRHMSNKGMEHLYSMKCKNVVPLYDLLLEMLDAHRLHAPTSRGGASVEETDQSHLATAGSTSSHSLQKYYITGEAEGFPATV
# Summary of the method: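 Cells (HeLa) receive compound; after 8 h, reporter fluorescence is imaged and quantified by high-content analysis. Gain-of-signal relative to DMSO gives the endpoint.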
# [2] = biological target: Estrogen receptor (Homo sapiens) (UniProt P03372); test: OT_ERa_GFPERaERE_0120: Odyssey Thera (OT) 2-hour HeLa Transcription Induction Assay for Estrogen Receptor (AID 2283382)
# Summary of the method: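 Measures ESR1 pathway reporter gain-of-signal in HeLa cells after a 2-hour treatment, detected as fluorescent protein induction by microscopy, DMSO as baseline.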
# [3] = biological target: Retinoic acid receptor RXR-alpha (Homo sapiens) (UniProt P19793); test: OT_NURR1_NURR1RXRa_0480: Odyssey Thera (OT) 8-hour HEK293T Protein Complementation Assay for Nurr1/retinoid X receptor (RXR) (AID 2283385)
# Chain of Retinoic acid receptor RXR-alpha (Homo sapiens) (P19793 whole entry, looked up, the tested form may be a part): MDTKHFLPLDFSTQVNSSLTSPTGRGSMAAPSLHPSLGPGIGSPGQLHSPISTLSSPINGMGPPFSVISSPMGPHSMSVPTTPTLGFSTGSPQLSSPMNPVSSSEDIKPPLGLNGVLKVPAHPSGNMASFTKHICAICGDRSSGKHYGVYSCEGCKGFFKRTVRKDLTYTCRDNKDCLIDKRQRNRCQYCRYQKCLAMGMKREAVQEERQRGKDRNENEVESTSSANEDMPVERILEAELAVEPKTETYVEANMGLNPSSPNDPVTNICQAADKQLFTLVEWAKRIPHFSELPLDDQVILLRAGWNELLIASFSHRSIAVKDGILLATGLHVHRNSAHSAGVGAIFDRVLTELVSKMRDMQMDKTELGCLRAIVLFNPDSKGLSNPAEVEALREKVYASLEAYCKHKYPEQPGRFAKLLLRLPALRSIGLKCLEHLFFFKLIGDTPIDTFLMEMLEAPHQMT
# Summary of the method: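 Compounds are applied to HEK293T cells carrying Nurr1 and RXRα linked to reporter fragments. After 8 h, fluorescence intensity reports heterodimer formation, with DMSO as baseline.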
# [4] = biological target: Retinoic acid receptor RXR-alpha (Homo sapiens) (UniProt P19793); test: OT_NURR1_NURR1RXRa_1440: Odyssey Thera (OT) 24-hour HEK293T Protein Complementation Assay for Nurr1/retinoid X receptor (RXR) (AID 2283386)
# Summary of the method: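 Measured as fluorescence from a reconstituted split reporter, this 24 h HEK293T complementation assay scores compound-induced gain of Nurr1/RXRα association relative to DMSO.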
# [5] = biological target: Peroxisome proliferator-activated receptor gamma (Homo sapiens) (UniProt P37231); test: OT_PPARg_PPARgSRC1_1440: Odyssey Thera (OT) 24-hour Protein-Complementation Assay for Peroxisome Proliferator-activated Receptor Gamma/ SRC-1 Co-activator (AID 2283388)
# Chain of Peroxisome proliferator-activated receptor gamma (Homo sapiens) (P37231 whole entry, looked up, the tested form may be a part): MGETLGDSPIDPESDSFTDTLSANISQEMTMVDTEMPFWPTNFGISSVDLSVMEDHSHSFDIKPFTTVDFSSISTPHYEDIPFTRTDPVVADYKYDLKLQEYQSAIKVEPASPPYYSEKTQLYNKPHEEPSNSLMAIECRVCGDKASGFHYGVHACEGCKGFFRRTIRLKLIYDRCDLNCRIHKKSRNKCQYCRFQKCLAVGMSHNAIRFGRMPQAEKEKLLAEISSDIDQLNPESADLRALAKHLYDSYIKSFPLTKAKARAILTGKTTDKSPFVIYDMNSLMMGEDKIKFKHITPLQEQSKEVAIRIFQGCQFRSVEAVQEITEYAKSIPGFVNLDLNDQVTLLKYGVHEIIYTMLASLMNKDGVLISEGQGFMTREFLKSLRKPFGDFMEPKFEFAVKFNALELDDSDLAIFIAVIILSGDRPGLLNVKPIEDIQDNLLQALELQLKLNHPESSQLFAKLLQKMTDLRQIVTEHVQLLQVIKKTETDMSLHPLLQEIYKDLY
# Summary of the method: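 HEK293T transiently transfected with PPARg/SRC-1 split-Venus YFP fusions 48 h before dosing, then treated 24 h at 37C. Fixed cells imaged; nuclear/cytoplasmic 488 nm fluorescence ratio, gain of signal versus DMSO.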
# [6] = read-out: Tumor necrosis factor receptor superfamily member 6 (Homo sapiens) (UniProt P25445); test: LTEA_HepaRG_FAS: Life Technologies and Expression Analysis (LTEA) Assay for Fas cell surface death receptor (FAS) using HepaRG (AID 2283447; active = hit-call score of the fitted dose curve at least 0.9, where 1 is the maximum; inactive = score below 0.9); details: mRNA level, 48 h; actives raise or lower the signal
# Summary of the method: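 FAS transcript level was measured by TaqMan qRT-PCR against three housekeeping genes after 48 h chemical exposure. Cells were HepaRG, 0.5% DMSO vehicle, with a top concentration of 100 uM and half-log dilutions over eight points, in duplicate.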
# [7] = read-out: Fatty acid synthase (Homo sapiens) (UniProt P49327); test: LTEA_HepaRG_FASN: Life Technologies and Expression Analysis (LTEA) Assay for Fatty Acid Synthase (FASN) using HepaRG (AID 2283448; active = hit-call score of the fitted dose curve at least 0.9, where 1 is the maximum; inactive = score below 0.9;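 as to AC50: differentiated human HepaRG liver cells in serum-free induction medium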); details: mRNA level, 48 h; actives raise or lower the signal
# Summary of the method: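 Transcript-level assay: HepaRG liver cells are treated for 48 h across an eight-point range topping at 100 uM, and FASN mRNA, normalized to three housekeeping genes, is compared with DMSO controls in both directions.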
# [8] = biological target: Peroxisome proliferator-activated receptor gamma (Homo sapiens) (UniProt P37231); test: OT_PPARg_PPARgSRC1_0480: Odyssey Thera (OT) 8-hour Protein-Complementation Assay for Peroxisome Proliferator-activated Receptor Gamma / SRC-1 Co-activator (AID 2283387)
# Summary of the method: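 Split-YFP (IFP1/IFP2) PPARg/SRC-1 reporter, HEK293T, 37 °C, 5% CO2; 8 h compound; formaldehyde fix + Draq5; high-content imaging, N/C ratio, ≥350 cells/image, positive direction vs DMSO.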
# [9] = CEETOX_H295R_11DCORT: CeeTox H295R High-throughput Steroidogenesis Assay for 11-Deoxycortisol (11DCORT) (AID 2283432; active = hit-call score of the fitted dose curve at least 0.9, where 1 is the maximum; inactive = score below 0.9;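 as to AC50: 11-deoxycortisol secreted into the medium measured by LC-MS/MS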); details: actives raise or lower the signal
# Summary of the method: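 Steroidogenesis in human H295R cells: 48 h chemical exposure after forskolin priming, 11-deoxycortisol measured by LC-MS/MS.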
# [10] = CEETOX_H295R_OHPROG: CeeTox H295R High-throughput Steroidogenesis Assay for OH-Progesterone (OHPROG) (AID 2283435; active = hit-call score of the fitted dose curve at least 0.9, where 1 is the maximum; inactive = score below 0.9;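 as to AC50: human adrenal H295R cells primed 48 h with 10 µM forskolin; 17alpha-hydroxyprogesterone secreted into medium measured by HPLC-MS/MS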); details: actives raise or lower the signal
# Summary of the method: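 Secreted 17alpha-hydroxyprogesterone is read by tandem MS from media of forskolin-primed H295R cells dosed with chemical for 48 h. Activity is fitted in both directions against DMSO baseline; cytotoxic concentrations are re-tested diluted.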
# [11] = CEETOX_H295R_CORTISOL: CeeTox H295R High-throughput Steroidogenesis Assay for Cortisol (AID 2283438; active = hit-call score of the fitted dose curve at least 0.9, where 1 is the maximum; inactive = score below 0.9;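 also: cortisol secreted into medium quantified by LC-MS/MS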); details: actives raise or lower the signal
# Summary of the method: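 Human adrenocortical H295R cells (passage ≤10) received test chemicals for 48 h after forskolin priming. Secreted cortisol was measured by LC-MS/MS.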
# [12] = CEETOX_H295R_DOC: CeeTox H295R High-throughput Steroidogenesis Assay for DOC (AID 2283439; active = hit-call score of the fitted dose curve at least 0.9, where 1 is the maximum; inactive = score below 0.9); details: actives raise or lower the signal
# Summary of the method: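 Secreted DOC was quantified from H295R media by HPLC-MS/MS after 48 h chemical exposure following 48 h forskolin (10 uM) prestimulation. Values were fitted in both directions relative to DMSO, the negative control and baseline.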
# [13] = CEETOX_H295R_ESTRONE: CeeTox H295R High-throughput Steroidogenesis Assay for Estrone (AID 2283441; active = hit-call score of the fitted dose curve at least 0.9, where 1 is the maximum; inactive = score below 0.9;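 also: estrone secreted into medium measured by LC-MS/MS after dansyl derivatization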); details: actives raise or lower the signal
# Summary of the method: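 H295R cells; 48 h forskolin (10 uM) prestimulation; 48 h compound exposure, 0.1% DMSO final. Medium estrone: MTBE extraction, dansyl derivatization, HPLC-MS/MS. Bidirectional fit vs DMSO.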
# [14] = CEETOX_H295R_PROG: CeeTox H295R High-throughput Steroidogenesis Assay for Progesterone (PROG) (AID 2283442; active = hit-call score of the fitted dose curve at least 0.9, where 1 is the maximum; inactive = score below 0.9); details: actives raise or lower the signal
# Summary of the method: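 H295R adrenal cells prestimulated 48 h with 10 uM forskolin, then exposed 48 h to test chemical in 0.1% DMSO. Progesterone in medium quantified by HPLC-MS/MS after MTBE extraction; viability checked by MTT in same wells.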
# [15] = biological target: Bile acid receptor (Homo sapiens) (UniProt Q96RI1); test: OT_FXR_FXRSRC1_0480: Odyssey Thera (OT) 8-hour HEK293T Protein-Complementation Assay for Farnesoid X receptor/SRC-1 Co-activator (AID 2283383)
# Chain of Bile acid receptor (Homo sapiens) (Q96RI1 whole entry, looked up, the tested form may be a part): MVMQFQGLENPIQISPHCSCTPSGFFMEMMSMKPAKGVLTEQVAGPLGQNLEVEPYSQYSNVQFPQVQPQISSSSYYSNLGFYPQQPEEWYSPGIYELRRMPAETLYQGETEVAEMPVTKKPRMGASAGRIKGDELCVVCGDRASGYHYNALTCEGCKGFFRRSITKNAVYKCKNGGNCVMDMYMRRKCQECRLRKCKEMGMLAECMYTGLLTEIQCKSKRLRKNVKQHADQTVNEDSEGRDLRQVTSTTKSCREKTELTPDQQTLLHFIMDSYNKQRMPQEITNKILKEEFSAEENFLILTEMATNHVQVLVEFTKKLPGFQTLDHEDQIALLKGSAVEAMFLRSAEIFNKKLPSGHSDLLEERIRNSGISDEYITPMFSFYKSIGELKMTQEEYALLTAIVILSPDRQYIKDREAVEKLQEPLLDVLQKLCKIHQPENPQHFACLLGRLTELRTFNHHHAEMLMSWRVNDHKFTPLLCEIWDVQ
# Summary of the method: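 Co-activator recruitment to FXR was measured in living HEK293T cells, where interaction of the two fused partners restored an active fluorescent reporter. Signal gain after 8 h treatment was referenced to DMSO.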
# [16] = biological target: Bile acid receptor (Homo sapiens) (UniProt Q96RI1); test: OT_FXR_FXRSRC1_1440: Odyssey Thera (OT) 24-hour HEK293T Protein-Complementation Assay for Farnesoid X receptor/SRC-1 Co-activator (AID 2283384)
# Summary of the method: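 Cell-based binding reporter: interaction of FXR with SRC-1 brings reporter fragments together, giving a fluorescence signal read 24 h after dosing of HEK293T cells.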
# [17] = CEETOX_H295R_OHPREG: CeeTox H295R High-throughput Steroidogenesis Assay for OH-Pregnenolone (OHPREG) (AID 2283434; active = hit-call score of the fitted dose curve at least 0.9, where 1 is the maximum; inactive = score below 0.9); details: actives raise or lower the signal
# Summary of the method: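 Hormone levels in spent medium were measured by tandem mass spectrometry following liquid-liquid extraction. Cells (H295R) had been forskolin-stimulated (10 uM, 48 h) before a 48 h chemical exposure at 0.1% DMSO, with activity fitted in both directions against DMSO.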
# [18] = CEETOX_H295R_CORTIC: CeeTox H295R High-throughput Steroidogenesis Assay for Corticosterone (CORTIC) (AID 2283437; active = hit-call score of the fitted dose curve at least 0.9, where 1 is the maximum; inactive = score below 0.9;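 also: human H295R adrenal cells prestimulated with forskolin before chemical exposure; corticosterone secreted into medium quantified by mass spectrometry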); details: actives raise or lower the signal
# Summary of the method: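 Corticosterone secreted into medium is measured by reverse-phase HPLC with tandem MS following liquid-liquid extraction. Cells are forskolin-stimulated (10 uM, 48 h) before 48 h test exposure; activity fitted in both directions against DMSO.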
# [19] = CEETOX_H295R_ESTRADIOL: CeeTox H295R High-throughput Steroidogenesis Assay for Estradiol (AID 2283440; active = hit-call score of the fitted dose curve at least 0.9, where 1 is the maximum; inactive = score below 0.9;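 also: estradiol secreted into medium quantified by LC-MS/MS after dansyl derivatisation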); details: actives raise or lower the signal
# Summary of the method: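 H295R cells pre-stimulated 48 h with 10 uM forskolin, then exposed 48 h to chemical in 0.1% DMSO. Medium estradiol quantified by MTBE extraction, dansyl derivatisation and HPLC-MS/MS; bidirectional fit versus DMSO; MTT viability required >/=70%.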
# Chain of Fatty acid synthase (Homo sapiens) (P49327 whole entry, looked up): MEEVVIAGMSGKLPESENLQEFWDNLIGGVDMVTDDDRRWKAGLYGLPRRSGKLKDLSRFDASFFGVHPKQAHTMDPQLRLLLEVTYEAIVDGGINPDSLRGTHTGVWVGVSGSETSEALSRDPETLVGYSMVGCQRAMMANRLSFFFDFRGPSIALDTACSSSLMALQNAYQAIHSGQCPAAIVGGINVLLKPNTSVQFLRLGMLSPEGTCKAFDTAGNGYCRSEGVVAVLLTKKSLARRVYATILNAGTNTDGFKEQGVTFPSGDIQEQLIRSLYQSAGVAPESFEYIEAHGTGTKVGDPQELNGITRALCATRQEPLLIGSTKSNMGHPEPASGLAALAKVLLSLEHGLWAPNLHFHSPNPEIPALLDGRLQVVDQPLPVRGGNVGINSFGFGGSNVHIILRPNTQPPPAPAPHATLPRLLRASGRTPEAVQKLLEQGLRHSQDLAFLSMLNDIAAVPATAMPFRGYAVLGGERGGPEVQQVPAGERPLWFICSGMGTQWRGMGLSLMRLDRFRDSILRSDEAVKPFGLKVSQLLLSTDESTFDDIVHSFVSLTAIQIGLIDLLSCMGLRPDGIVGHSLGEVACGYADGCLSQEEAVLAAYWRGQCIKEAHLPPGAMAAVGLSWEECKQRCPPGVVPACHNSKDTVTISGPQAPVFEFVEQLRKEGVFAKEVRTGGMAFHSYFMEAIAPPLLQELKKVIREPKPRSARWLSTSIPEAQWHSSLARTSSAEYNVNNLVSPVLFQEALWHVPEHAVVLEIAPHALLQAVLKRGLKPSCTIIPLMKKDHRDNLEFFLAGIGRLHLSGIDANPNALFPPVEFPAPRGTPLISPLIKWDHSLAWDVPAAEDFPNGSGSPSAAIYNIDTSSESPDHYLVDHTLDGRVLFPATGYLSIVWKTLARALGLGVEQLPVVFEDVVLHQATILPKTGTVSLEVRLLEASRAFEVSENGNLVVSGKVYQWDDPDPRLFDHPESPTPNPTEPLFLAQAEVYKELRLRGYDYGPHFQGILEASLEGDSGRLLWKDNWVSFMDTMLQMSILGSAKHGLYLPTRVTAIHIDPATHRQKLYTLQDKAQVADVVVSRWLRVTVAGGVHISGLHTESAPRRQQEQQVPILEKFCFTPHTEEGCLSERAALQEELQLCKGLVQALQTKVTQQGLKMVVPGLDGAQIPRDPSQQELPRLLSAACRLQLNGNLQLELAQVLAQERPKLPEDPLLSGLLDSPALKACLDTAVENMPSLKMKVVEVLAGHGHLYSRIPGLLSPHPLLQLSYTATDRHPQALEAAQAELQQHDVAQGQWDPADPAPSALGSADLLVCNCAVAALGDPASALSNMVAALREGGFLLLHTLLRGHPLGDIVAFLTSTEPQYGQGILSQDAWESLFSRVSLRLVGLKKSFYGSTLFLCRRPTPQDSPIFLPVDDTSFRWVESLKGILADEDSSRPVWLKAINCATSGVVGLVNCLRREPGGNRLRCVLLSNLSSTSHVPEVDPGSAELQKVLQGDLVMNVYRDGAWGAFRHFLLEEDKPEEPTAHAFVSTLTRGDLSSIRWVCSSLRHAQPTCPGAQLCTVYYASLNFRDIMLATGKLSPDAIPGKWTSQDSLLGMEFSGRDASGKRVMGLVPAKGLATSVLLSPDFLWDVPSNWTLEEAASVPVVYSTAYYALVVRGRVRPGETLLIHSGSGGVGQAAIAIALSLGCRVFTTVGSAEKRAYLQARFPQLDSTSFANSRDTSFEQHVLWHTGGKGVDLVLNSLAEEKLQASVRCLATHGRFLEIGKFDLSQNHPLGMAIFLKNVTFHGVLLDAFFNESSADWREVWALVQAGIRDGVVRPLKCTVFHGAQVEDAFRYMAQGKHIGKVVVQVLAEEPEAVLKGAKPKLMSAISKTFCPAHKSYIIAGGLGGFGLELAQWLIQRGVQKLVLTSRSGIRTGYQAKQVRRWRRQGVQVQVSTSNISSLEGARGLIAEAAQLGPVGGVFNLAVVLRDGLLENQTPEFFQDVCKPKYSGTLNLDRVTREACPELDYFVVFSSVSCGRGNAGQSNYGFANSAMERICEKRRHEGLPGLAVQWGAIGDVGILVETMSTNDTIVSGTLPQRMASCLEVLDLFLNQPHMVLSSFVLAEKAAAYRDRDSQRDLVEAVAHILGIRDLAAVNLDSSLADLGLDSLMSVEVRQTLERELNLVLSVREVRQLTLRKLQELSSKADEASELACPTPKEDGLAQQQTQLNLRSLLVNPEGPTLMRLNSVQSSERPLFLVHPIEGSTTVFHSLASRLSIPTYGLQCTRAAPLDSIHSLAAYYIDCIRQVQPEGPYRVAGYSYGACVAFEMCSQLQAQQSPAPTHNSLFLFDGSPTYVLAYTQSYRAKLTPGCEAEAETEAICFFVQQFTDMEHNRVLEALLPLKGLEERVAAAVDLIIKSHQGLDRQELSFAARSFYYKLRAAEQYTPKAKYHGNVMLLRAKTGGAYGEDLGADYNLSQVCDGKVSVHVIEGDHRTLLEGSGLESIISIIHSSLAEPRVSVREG
smiles,measurement,setting,value
CC/C(=C\C(=N/O)C(N)=O)C(C)[N+](=O)[O-] (centres undefined),outcome,[1],inactive
same,outcome,[2],inactive
same,AC50,[3],31.6 µM (active)
same,outcome,[4],inactive
same,outcome,[5],inactive
same,outcome,[6],inactive
same,outcome,[7],inactive
O=c1n(CC2CO2)c(=O)n(CC2CO2)c(=O)n1CC1CO1 (centres undefined),outcome,[1],inactive
same,outcome,[2],inactive
same,AC50,[3],50 µM (active) and 34.7 µM (active)
same,outcome,[4],inactive
same,outcome,[8],inactive
same,outcome,[5],inactive
same,AC50,[6],89.1 µM (active)
same,outcome,[7],inactive
CCCCCCCCO,outcome,[1],inactive
same,outcome,[2],inactive
same,outcome,[4],inactive
same,outcome,[5],inactive
same,outcome,[9],inactive
same,outcome,[10],inactive
same,outcome,[11],inactive
same,outcome,[12],inactive
same,outcome,[13],inactive
same,outcome,[14],inactive
same,outcome,[6],inactive
same,outcome,[7],inactive
CCn1nc(Cc2ccccc2)cc1C1CCN(C[C@H]2C[C@H](N(C)[C@@H](C(=O)O)C(C)C)C[C@@H]2c2cccc(F)c2)CC1,outcome,[1],inactive
same,outcome,[2],inactive
same,outcome,[3],inactive
same,outcome,[4],inactive
same,outcome,[5],inactive
same,outcome,[6],inactive
same,outcome,[7],inactive
CCOC(=O)COc1ccc2c(c1)CC(NCC(O)c1cccc(Cl)c1)CC2 (centres undefined),AC50,[1],69.3 µM (active)
same,outcome,[2],inactive
same,AC50,[3],154 nM (active) and 591 nM (active)
same,AC50,[4],10.7 µM (active) and 10.3 µM (active)
same,outcome,[6],inactive
same,outcome,[7],inactive
COC(=O)c1c(Cl)c(Cl)c(C(=O)OC)c(Cl)c1Cl,outcome,[1],inactive
same,outcome,[2],inactive
same,AC50,[15],72.2 µM (active)
same,outcome,[16],inactive
same,AC50,[3],68.6 µM (active)
same,outcome,[3],inactive
same,outcome,[4],inactive
same,outcome,[8],inactive
same,outcome,[5],inactive
same,outcome,[9],inactive
same,outcome,[17],inactive
same,outcome,[10],inactive
same,AC50,[18],16.1 µM (active)
same,outcome,[11],inactive
same,AC50,[12],50 µM (active)
same,AC50,[19],27.4 µM (active)
same,outcome,[13],inactive
same,outcome,[14],inactive
same,outcome,[6],inactive
same,outcome,[7],inactive
CC(C)=CCCC(C)=CC=O,outcome,[1],inactive
same,outcome,[2],inactive
same,outcome,[3],inactive
same,outcome,[4],inactive
same,outcome,[8],inactive
same,outcome,[5],inactive
same,outcome,[9],inactive
same,outcome,[17],inactive
same,outcome,[10],inactive
same,AC50,[18],78.6 µM (active)
same,AC50,[11],75 µM (active)
same,outcome,[14],inactive
same,outcome,[6],inactive
same,outcome,[7],inactive
COC(=O)CC(=O)OC,outcome,[1],inactive
same,outcome,[2],inactive
same,outcome,[3],inactive
same,outcome,[4],inactive
same,outcome,[8],inactive
same,outcome,[5],inactive
same,outcome,[6],inactive
same,AC50,[7],50 µM (active)
O=c1[nH]c2ccc(S(=O)CCN3CCC(Cc4ccc(F)cc4)CC3)cc2o1 (centres undefined),outcome,[1],inactive
same,outcome,[2],inactive
same,outcome,[3],inactive
same,outcome,[4],inactive
same,outcome,[8],inactive
same,outcome,[5],inactive
same,AC50,[9],5.59 µM (active)
same,AC50,[17],3.63 µM (active)
same,AC50,[10],5.68 µM (active)
same,AC50,[18],1.56 µM (active)
same,AC50,[11],6.88 µM (active)
same,outcome,[12],inactive
same,outcome,[19],inactive
same,outcome,[13],inactive
same,outcome,[14],inactive
same,outcome,[6],inactive
same,outcome,[7],inactive

# Source: PubChem BioAssay (EPA / NIEHS)
